Measurements as given in PubChem BioAssay (NCI).
About 79,000 compounds went through this panel and 15% of them were active in at least one assay; those are over-represented in the sample as a whole. Values without a mark were called inactive. Active and inactive are the calls of the source. No stated cut-off is given here; in the data, active means growth inhibition above about 70%; inactive means the rest.

Experiments:
[1] = NCI Yeast Anticancer Drug Screen. Data for the rad50 strain (AID 155);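 further: 0% = growth of vehicle-only cultures of the same strain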; settings: S. cerevisiae rad50 strain growth inhibition, stronger effect = higher value
How it was run: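 Yeast carrying a defined DNA repair defect were exposed to test compounds, and growth was compared with vehicle-treated controls to give percent inhibition.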

[2] = NCI Yeast Anticancer Drug Screen. Data for the mec2-1 strain (AID 157); settings: S. cerevisiae mec2-1 strain, stronger effect = higher value
How it was run: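 Strain: mec2-1 (DNA repair/cell cycle alteration). Compound exposure, then growth measured; inhibition expressed relative to vehicle.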

[3] = NCI Yeast Anticancer Drug Screen. Data for the sgs1 mgt1 strain (AID 161);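 further: 0% = growth of cultures given vehicle only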; settings: S. cerevisiae sgs1 mgt1 strain, stronger effect = higher value
How it was run: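 Mutant yeast exposed to compound; growth scored against vehicle-only wells.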

[4] = NCI Yeast Anticancer Drug Screen. Data for the cln2 rad14 strain (AID 165);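 further: 0% = growth equal to vehicle treated cultures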; settings: S. cerevisiae cln2 rad14 strain, stronger effect = higher value
How it was run: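 Compounds are applied to the cln2 rad14 yeast strain, and growth is then compared with that of vehicle-treated cultures to give inhibition.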

[5] = NCI Yeast Anticancer Drug Screen. Data for the bub3 strain (AID 167); settings: S. cerevisiae bub3 mutant strain, stronger effect = higher value
How it was run: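 Compounds were applied to a genetically altered yeast strain carrying a cell-cycle control defect. Growth inhibition was scored against vehicle-treated controls.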

[6] = NCI Yeast Anticancer Drug Screen. Data for the mlh1 rad18 strain (AID 175); settings: S. cerevisiae mlh1 rad18 strain growth inhibition, stronger effect = higher value
How it was run: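 Read-out is yeast growth inhibition, calculated against vehicle-only controls. The compound was applied to a strain engineered with DNA damage repair alterations.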

[7] = at 5.0 µM (retest, dose inferred, filed as 0.5)
[8] = at 50.0 µM (retest, dose inferred, filed as 5.0)

SMILES | growth inhibition [1, 7] | growth inhibition [1, 8] | growth inhibition ([1]; at 50.0 µM) | growth inhibition [2, 7] | growth inhibition [2, 8] | growth inhibition ([2]; at 50.0 µM) | growth inhibition [3, 7] | growth inhibition [3, 8] | growth inhibition ([3]; at 50.0 µM) | growth inhibition [4, 7] | growth inhibition [4, 8] | growth inhibition ([4]; at 50.0 µM) | growth inhibition [5, 7] | growth inhibition [5, 8] | growth inhibition ([5]; at 50.0 µM) | growth inhibition [6, 7] | growth inhibition [6, 8] | growth inhibition ([6]; at 50.0 µM)
O=C(N/C(=C\c1ccccc1Cl)c1nc2ccccc2s1)c1ccccc1 | 20% | 99% (active) | 99% (active) | 13% | 99% (active) | 99.2% (active) | 54% | 99% (active) | 99.2% (active) | 11% | 99% (active) | 99% (active) | 30% | 99% (active) | 98.8% (active) | 20% | 99% (active) | 99.1% (active)
OC1C2COc3nc4ccccc4n3C(O2)C1O (configuration not stated) | -153% | -165% | -7.3% | -54% | -57% | 5.4% | -58% | -70% | -10.4% | -60% | -56% | 33.6% | -69% | -84% | -14.9% | -117% | -118% | -7.05%
N=C(N)c1ccc2oc3ccc(C(=N)N)cc3c(=O)c2c1 | 8% | 65% | 57.8% | 3% | 70% (active) | 29.9% | 21% | 76% (active) | 65.5% | 11% | 65% | 71.8% (active) | -4% | 76% (active) | 38% | 10% | 77% (active) | 73.4% (active)
Nc1ccc(Cc2ccc(N)cc2[N+](=O)[O-])c([N+](=O)[O-])c1 | 1% | 0% | 14.6% | 5% | 7% | 25.9% | 6% | 74% (active) | 66.8% | 5% | 31% | 39% | -4% | -3% | 35.4% | -6% | -2% | -18.9%
CCCOc1ccc(-c2nc(-c3ccc(N=Cc4ccc(N(CCOS(C)(=O)=O)CCOS(C)(=O)=O)cc4C)cc3)cs2)cc1 | 13% | 82% (active) | 84.7% (active) | 7% | 83% (active) | 76.8% (active) | 8% | 89% (active) | 46.5% | 7% | 53% | 24.6% | -3% | 2% | 37% | 50% | 95% (active) | 92.4% (active)
CN(C)c1nc(NNS(=O)(=O)c2ccc(N)cc2)nc(N(C)C)n1 | 1% | -17% | -27.1% | 2% | -1% | 7.55% | 1% | -72% | -5.75% | 2% | -6% | 55% | -6% | -8% | -12.3% | -1% | 0% | 3.85%
CC(=O)OCC1(O)OCC(OC(C)=O)C(OC(C)=O)C1OC(C)=O (configuration not stated) | 18% | -21% | 12.2% | -15% | -20% | -2.6% | -4% | 9% | 12.6% | 27% | -36% | -2.65% | 6% | -25% | 7.9% | -4% | -14% | 12.9%
Clc1ccc(/C=C\c2ccncc2)cc1 | 3% | 58% | 48.2% | 4% | 51% | 44.9% | 4% | 59% | 29.1% | 1% | 7% | 29.7% | 4% | 39% | 30% | -1% | 32% | 62%
COC(=O)C1CCC(c2ccccc2)CC1C(=O)OC (configuration not stated) | 2% | 10% | 24.9% | 0% | 6% | 20.9% | 1% | 12% | 33% | 5% | 12% | 24% | 25% | 31% | 71.2% (active) | -3% | 9% | 28.6%
